# Laboratory results from ChEMBL document CHEMBL3988442, “University of Dundee, Small-Polar-MMV Screening Library” (2021).
# Screen size: about 38,000 compounds; about 1,200 (3.2%) showed an effect of 50% or more. The median lay at about -58%. The sample holds strong results, similar compounds and a random draw of the others, so the mix is not that of the screen.
# Test system: Plasmodium falciparum
# Experiment: Calibr Malaria Delayed Death Assay SOP
# Format: functional, organism-based
# Design: scale not given: in the data most compounds retested in dose-response had high values
# Settings: concentration 4.99e-06 (unit not given; other assays of the set use mol/L)
row,Compound,Percent Effect [%]
1,CNC(=O)[C@H]1C[C@@H]2CN(C(=O)c3cccnc3)C[C@@H]2N1S(C)(=O)=O.O=C(O)C(F)(F)F,-51.87
2,COc1ccc(-c2csc3c2c(N)nc(=O)n3CCCN(C)C)cc1,54.04
3,O=C(c1cc2c(s1)CCCCC2)N1CCC(c2ncc[nH]2)CC1,-34.19
4,CCCC(O)CN1CCC(=O)N(CC)Cc2cc3c(cc21)OCO3 (configuration not stated),-23.81
5,CCCN1C(=O)CC(N2CCN(c3ccc(F)cc3)CC2)C1=O (configuration not stated),-22.99
6,COc1cccc(CC(=O)N2CCCSCC2CN2CCCC2)c1 (configuration not stated),54.27
7,CCn1ccnc1CN1CCCC(CO)(Cc2cccc(Cl)c2)C1 (configuration not stated),76.24
8,O[C@H]1[C@H](n2cc(-c3cccnc3)nn2)c2ccccc2C12CCNCC2,-21.88
9,O=c1cc(CN(Cc2ccco2)C2CC2)nc2ccc(Br)cn12,-50.29
10,CN(CCC(N)=O)Cc1cc(Br)cs1,-77.34
11,NC(=O)CN1CCC(NCc2cc(C(F)(F)F)ccc2Cl)CC1,-47.52
12,CCn1ccnc1CN1CCCC1C(=O)Nc1nccs1 (configuration not stated),84.6
13,CCc1nc(Nc2cccc(C(=O)NC)c2)c2c(n1)c(C)nn2CC,-106.8
14,O=C(NCCCN1CCCC1=O)c1nc(-c2ccc3cc[nH]c3c2)no1,-52.39
15,O=C(c1cnc(C2CC2)nc1O)N1CCN(Cc2ccccc2F)CC1,-42.64
16,COc1ncccc1NC(=O)NC(C)c1nncn1C (configuration not stated),-34.42
17,NC(=O)c1cccnc1N1C[C@@H]2CC[C@H](C1)N(Cc1ccccn1)C2=O,-36.76
18,CNC(=O)C1(c2cnccn2)CCCN1C(=O)c1cccnc1OC (configuration not stated),-138.6
19,CCc1ccc2nc(NCC(O)CO)cc(C)c2c1 (configuration not stated),-100

row,Compound,Percent Effect [%]
1,CCOCCN1CCN(CC(O)c2ccc(C(F)(F)F)cc2)CC1 (configuration not stated),21.93
2,O=C(NCc1ccccc1)NCC(O)c1cccc(F)c1 (configuration not stated),-134.7
3,CO[C@H]1CCN(Cc2ccoc2)C[C@@H]1Cc1ccccc1.O=C(O)C(F)(F)F,66.03
4,COCC(=O)N1CCC(Oc2cccc(C)c2)CC1,-129.3
5,Cl.O=C1CC2(CCCNC2)C(=O)N1Cc1ccc(F)cc1 (configuration not stated),-29.07
6,Cc1ncc(CNC(=O)N(CCCO)C2CCc3ccccc32)s1 (configuration not stated),-63.88
7,CCn1cnnc1CNC(=O)NC(C)c1ccc(Cl)s1 (configuration not stated),-29.19
8,COCCCOc1ccc(C(=O)N(C)Cc2cccc(O)c2)cn1,-93.61
9,CO[C@@H]1CCN(Cc2nccs2)C[C@@H]1Cc1cccc(C)c1.O=C(O)C(F)(F)F,-13.39
10,Cc1cc(C(=O)N2CCn3cc(CN(C)C)nc3C2)no1,-39.89
11,COc1ccc(CCN(C)C(=O)CN2C(=O)OC[C@@H]2C(C)C)cc1OC,-25.4
12,OC1COCCN(Cc2cc(-c3ccccc3OC(F)(F)F)no2)C1 (configuration not stated),-13.03
13,CC(C)CC(=O)N1CCC2(CC1)OC(C(N)=O)Cn1ccnc12.O=C(O)C(F)(F)F (configuration not stated),-41.43
14,CN(C[C@@H]1CCC[C@@H]2CN(Cc3cccnc3)C[C@@H]21)C1CC1.O=C(O)C(F)(F)F.O=C(O)C(F)(F)F,55.19
15,Cc1noc(C)c1CN1C[C@H]2CN(Cc3cccc(F)c3)C[C@H]2C1.O=C(O)C(F)(F)F.O=C(O)C(F)(F)F,53.22
16,COc1cccc(CSc2nnc(C)n2CC(N)=O)c1,-57.97
17,Cn1cc(C2COC3(CCN(C(=O)c4ccccn4)CC3)C2)cn1.O=C(O)C(F)(F)F (configuration not stated),-70.09
18,CCc1nc(N2CCC3(CC2)OCCCC3O)ncc1C (configuration not stated),-35.89
19,NC(=O)[C@H]1CCCN(c2nccc(-c3c[nH]nc3-c3cccnc3)n2)C1,-58.34

row,Compound,Percent Effect [%]
1,CCOc1cccc(NC(=O)c2cc[nH]n2)n1,-28.36
2,CC(C)c1nc(CN(C)CC2CCN(CCO)CC2)no1,-37.31
3,CNC(=O)NCC1CCC2(CCN(C(=O)c3ccccn3)CC2)CO1.O=C(O)C(F)(F)F (configuration not stated),-170.4
4,c1ccc(OCCNCc2cccs2)nc1,-81.56
5,CC(=O)N1CCc2[nH]c(=O)ccc2C1,-39.7
6,Cc1cc(C)n(-c2cncc(NCCC(=O)NC(C)C)n2)n1,-25.6
7,CCOc1ccc(Br)cc1S(=O)(=O)N(CC)Cc1ccc(N(C)C)cc1,-41.17
8,CSCc1noc(CN2CCCCC2CCc2ccc(O)cc2)n1 (configuration not stated),-58.4
9,Cc1cc(N2CCCC(c3[nH]ncc3Cc3ccccc3)C2)nc(N)n1 (configuration not stated),72.87
10,O=C(Nc1ccccc1)[C@H]1C[C@@H]2CN(C(=O)Nc3ccccc3)C[C@H]1O2,18.72
11,CC(C)[C@H]1CN(c2ccnc(N)n2)C[C@@H]1NC(=O)C1(C#N)CCOCC1,-66.36
12,CS(=O)(=O)CCN1CCC(Nc2c(Cl)cccc2C#N)CC1,-32.59
13,CCc1cnc(C)nc1N1CCC(Cc2cccc(C(=O)O)c2)C1 (configuration not stated),-30.8
14,Cc1cccc(C(=O)N2CC[C@@H]3CN(c4ncccn4)CCO[C@@H]3C2)c1,3.612
15,O=C(O)CN1CCC(c2ccccc2)CC1,-86.8
16,CN1[C@H](Cn2cccn2)C[C@@H]2CN(Cc3cccs3)CC[C@@H]21.O=C(O)C(F)(F)F.O=C(O)C(F)(F)F.O=C(O)C(F)(F)F,75.74
17,O=C(c1ccc(F)c(F)c1)N1CCCC1CN1CCCC1 (configuration not stated),-45.59
18,Cc1cnc(N2C[C@H]3CCN(CC4CC4)C[C@@H]3C2)nc1.O=C(O)C(F)(F)F,37.51
19,Cc1c(Cl)cccc1S(=O)(=O)NCC(O)c1cccn1C (configuration not stated),-3.502
